ALDH1A1 block: inhibitors of human aldehyde dehydrogenase 1A1; P00352; Purified ALDH1A1, NADH fluorescence, propionaldehyde substrate; Potency, µM (doses to about 75.3 µM), inactives show at the top dose activity, negative = inhibition, usual class: inhibitors; hit rate 7.3% among 220,000; active = well fitted inhibition curve with a large enough effect, not every such curve was filed as active; inconclusive = small, poorly fitted or top-dose-only effect, or another doubt; inactive = no such curve, though single readings can be large or run the other way;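 also: potency is read from the fitted curve at half-maximal effect; plate controls were no enzyme wells and a reference inhibitor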
Target sequence (P00352 whole entry, looked up): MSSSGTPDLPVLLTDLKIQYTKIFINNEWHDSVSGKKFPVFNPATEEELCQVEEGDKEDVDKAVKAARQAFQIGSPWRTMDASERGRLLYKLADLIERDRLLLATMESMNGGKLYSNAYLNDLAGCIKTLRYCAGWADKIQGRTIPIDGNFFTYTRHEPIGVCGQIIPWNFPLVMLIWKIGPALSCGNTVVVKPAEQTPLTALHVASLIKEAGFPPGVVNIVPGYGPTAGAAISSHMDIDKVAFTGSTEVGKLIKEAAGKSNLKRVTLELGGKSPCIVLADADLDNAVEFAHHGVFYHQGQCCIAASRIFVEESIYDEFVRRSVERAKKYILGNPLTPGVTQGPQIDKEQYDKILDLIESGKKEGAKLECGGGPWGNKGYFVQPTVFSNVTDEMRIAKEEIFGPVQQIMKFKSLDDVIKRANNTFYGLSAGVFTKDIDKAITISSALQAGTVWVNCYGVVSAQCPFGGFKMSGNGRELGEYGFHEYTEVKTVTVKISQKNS
HTT aggregate: inhibitors of mutant huntingtin aggregate formation in PC12 cells. Potency, µM (top dose mostly 46.1 µM), without a hit: at the highest dose activity change, negative = inhibition, usual class: inhibitors. PC12 HttQ103-GFP aggregates, Acumen cytometry, 40 h. hit rate 1.1% among 220,000; also: potency is read from the fitted curve at half-maximal effect; % is scaled to controls: 0 for no effect and ±100 for the full control effect; nearly all actives have a fitted effect of over 60% in size
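Quantitative HTS on tebufenozide-induced (100 nM) PC12 cells stably expressing polyQ103 Huntingtin exon 1–GFP. Reduction of bright GFP aggregates, detected by laser scanning cytometry after lysis, identified actives across the titration.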
HTT cytoprotect: Huntington cell model cytoprotection by ATP luminescence | hit rate 0.14% among 230,000 | PC12 HTT-Q103 induced, cytoprotection, ATP luminescence, 40 h | Potency, µM (titrated, usually from 56.4 µM), for the others: cytoprotection (ATP increase), hits mostly activators; also: potency is read from the fitted curve at half-maximal effect; % of control where 0% means no effect; nearly all actives have a fitted effect of over 45% in size
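PC12 cells with ecdysone-inducible HTT exon 1 Q103-GFP, induced with 100 nM tebufenozide and co-treated with library compounds in a dose series (1536-well, 1500 cells/well). Cytoprotection read as ATP content by ATPlite luminescence.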
CBFb RUNX1 block: CBF-beta/RUNX1 interaction disruption; AlphaScreen CBFb-His/RUNX1-biotin binding, biochemical; Potency, µM (series often up to 59.8 µM), inactives show at the top dose activity, negative = inhibition, most hits filed as inhibitors; 230,000 tested, under 10 active; also: % of control where 0% means no effect
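Room-temperature protein-protein interaction test with 30 nM each of His-tagged CBF-beta and biotinylated RUNX1, 15 min with compound, then 90 min with nickel plus streptavidin beads. Signal read in AlphaScreen mode.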
HPGD inh: HPGD (human) dehydrogenase inhibition | AID 894 | hit rate 4.3% among 150,000 | P15428 | Potency, µM, for the others: at the highest dose activity change, negative = inhibition, hits mostly inhibitors | purified HPGD, NADH fluorescence kinetic, PGE2 substrate; active = well fitted inhibition curve with a large enough effect, not every such curve was filed as active; inconclusive = small, poorly fitted or top-dose-only effect, or another doubt; inactive = no such curve, though single readings can be large or run the other way; also: potency is read from the fitted curve at half-maximal effect; % is scaled to controls: 0 for no effect and ±100 for the full control effect
Target sequence (P15428 whole entry, looked up): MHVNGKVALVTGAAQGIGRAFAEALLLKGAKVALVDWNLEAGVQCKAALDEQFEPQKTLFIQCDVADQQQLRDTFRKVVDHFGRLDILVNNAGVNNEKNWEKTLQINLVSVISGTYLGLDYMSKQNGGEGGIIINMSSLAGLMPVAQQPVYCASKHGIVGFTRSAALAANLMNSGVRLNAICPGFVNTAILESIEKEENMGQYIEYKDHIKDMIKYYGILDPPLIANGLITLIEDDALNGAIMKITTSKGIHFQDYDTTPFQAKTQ
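NADH formation kinetics: reaction with 30 uM PGE2 and 1 mM NAD+ (final), 20 nM enzyme, Tris-HCl pH 8 with Tween 20, after 15 min compound preincubation at room temperature. Fluorescence change, last versus first of five reads.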
PNC inhibitor: inhibitors of perinucleolar compartment assembly; PC3M PTB-GFP, PNC prevalence imaging, 16 h; hits give low values; activity change (PNC), negative = inhibition, % at 10 µM; hit rate 3.1% among 140,000; AID 2417;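 active = readout at or below -70, meaning at least 70% loss of cells showing the perinucleolar compartment, a nuclear body marking cancer cells; inconclusive = readout between -30 and a set limit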;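 also: plate controls were DMSO wells for no effect and camptothecin positive control wells for full effect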
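PC3M cells stably expressing PTB-GFP, 750–1000 cells/well, treated 16 h at 37 °C with compound (23 nl of library stock), in duplicate. After paraformaldehyde fixation and Hoechst stain, imaged at 20x; PNC prevalence scored by image analysis.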
* hit, by the source's call; ? = inconclusive; . = no result shown; [ ] = remark or other dose. This is a sample that favours compounds with a hit; in the whole collection about 11% have one here. Unless noted, calls follow the shape of the dose curve; as a rule, active = well fitted curve in the direction sought with a large enough effect; inconclusive = small, poorly fitted or top-dose-only effect, or another doubt; inactive = no such curve, though single readings can be large; an effect the other way counts as inactive or inconclusive.

SMILES	ALDH1A1 block	HTT aggregate	HTT cytoprotect	CBFb RUNX1 block	HPGD inh	PNC inhibitor
Cc1ccc(-n2c(CSc3nc(C)cc(C)n3)nnc2SCC(=O)N2CCCC2)cc1	?	9.1%	-18.3%	4.0%	3.5%	-100.0*
Cn1c(=O)n(CCc2ccccc2)c(=O)c2c1nc1n2CCN1c1ccccc1	.	.	-9.8%[0.074 µM]	.	.	.
CC(=O)Nc1ccc(NC(=O)C(C)OC(=O)c2ccccc2NS(=O)(=O)c2cccs2)cc1 (configuration not stated)	.	-7.2%[9.22 µM]	-11.7%[10 µM]	5.6%	.	.
CCCCc1nc2c(c3c1C[C@H](C)OC3)CN(C(=O)N[C@H](C(=O)OC)C(C)C)CC2	-1.7%[13.5 µM]	.	5.3%[10 µM]	0.2%[13.1 µM]	-1.2%	.
Cc1[nH]nc2c1/C(=N/O)CC(c1ccccc1)C2 (configuration not stated)	-11.0%	12.6µM*	-31.5%	10.8%	14.1µM*	36.5
C[n+]1c2n(c3ccccc31)N=C(c1ccccc1)CS2	?	10µM*	-48.7%	-16.5%	-6.8%	42.1
Cc1ccc(S(=O)(=O)N[C@H](CO)C(=O)O)cc1	0.9%[13.5 µM]	.	0.7%[10 µM]	.	-3.5%	.
O=C(CCN1CCN(c2ccccc2)CC1)N/N=C/c1ccc(O)c(O)c1O	3.98µM*	-5.8%	11.3%	-1.5%	.	.
COc1cccc(-c2cncnc2NCc2ccccc2)c1	?	.	-36.6%	.	14.1µM*	.
Cc1cc(C)cc(NC(=O)CCN2CCCC2)c1	-4.8%	-6.6%[9.22 µM]	11.2%[10 µM]	4.3%	.	.
CCOP(=O)(c1ccccc1)c1nc(-c2ccc(F)cc2)oc1N1CCCCC1 (configuration not stated)	-14.7%	-18.7%[9.22 µM]	-20.1%	-4.3%	-11.1%	-87.4*
c1ccc2c(c1)CC1(CCCCC1)n1nnnc1-2	12.6µM*	?	-2.9%[10 µM]	11.2%	-2.9%	?
O=C(c1ccco1)N1CCC2(CC1)CN(c1ccccc1)C2	14.1µM*	.	-0.2%	.	-7.9%	.
O=C(O)C[C@H](S)C(=O)O	-5.1%[13.5 µM]	.	3.1%[10 µM]	.	-1.6%	.
COCCCn1cnnc1SCC(=O)Nc1ccc(S(=O)(=O)N2CCCC2)cc1	11.2µM*	-9.3%[9.22 µM]	-8.8%	-1.1%	-7.3%	32.8
COc1ccc(/C=C2/SC(=O)N(CCNC(=O)C3CCCN3C(=O)c3cccs3)C2=O)cc1 (configuration not stated)	-12.7%	18.4%	.	0.9%	?	-99.6*
N#Cc1ccccc1OCCOCCNC1CCCC1	-10.1%	0.8%	-6.7%[10 µM]	5.6%	5.6%	?
COc1ccc(-c2nnnn2C)cc1S(=O)(=O)NCCc1ccccc1	-8.0%	1.5%	8.6%	6.1%	-3.8%	?
CCNS(=O)(=O)c1ccc(NC(=O)c2ccc(Cn3cc([N+](=O)[O-])cn3)o2)cc1	18.9µM*	0.9%	-23.8%	-1.1%	.	.
Cc1cc(C)nc(NN=C(c2ccccc2)c2ccccc2)n1	?	17.8µM*	22.2%[10 µM]	-1.2%	-11.2%	41.3
CC1C/C(=N/Nc2nc3ccccc3[nH]2)CC(C)(C)C1 (configuration not stated)	?	-5.5%	.	?	-8.7%	?
CCN(C(=O)CN1CCN(C)CC1)c1cccc2ccccc12	?	-8.9%	-7.2%	4.1%	.	19.9
Cc1ccc(Cn2c(SCc3cccnc3)nc3c2c(=O)n(C)c(=O)n3C)cc1	1.8%	-5.4%	-4.4%[10 µM]	-5.2%	8.5%	-4.7
Nc1ncc(Br)cc1S(=O)(=O)NCCC(=O)N1CCN(c2ccccn2)CC1	?	-9.0%	.	-1.0%	-13.0%	-113.4*
CC[C@H](C)[C@@H](NC(=O)O[C@@H]1Cc2cc(Br)ccc2O[C@H]1c1cccc(OC)c1)C(=O)OC	10.8%	.	17.4%	1.6%	-6.7%	.
SMILES	ALDH1A1 block	HTT aggregate	HTT cytoprotect	CBFb RUNX1 block	HPGD inh	PNC inhibitor
NC(=S)N/N=C/c1coc2c(ccc3ccccc32)c1=O	2.24µM*	-6.9%	-18.4%[10 µM]	-3.6%	-11.8%	-27.7
O=C(c1ccc(-n2cnnn2)cc1)N1CCOCC1	-10.4%	-3.2%	-4.8%	18.7%	-24.1%	25.7
CC(C)CCCC(C)C1CCC2C3CC=C4CC(=O)CC[C@@]4(C)C3CC[C@@]12C (some centres not stated)	-3.1%	.	.	.	-9.8%	.
O=CN1CCN(C(C(=O)NC2CCCCC2)c2cc3c(cc2[N+](=O)[O-])OCO3)CC1 (configuration not stated)	5.01µM*	6.0%	-2.3%	11.7%	.	.
CCCn1c2ccccc2c2nnc(SC(CC)C(=O)Nc3sc4c(c3C#N)CCCC4)nc21 (configuration not stated)	28.2µM*	-3.5%	-0.6%	12.1%	-27.0%	?
CSc1nc2c(cc1C#N)C(=O)CC(C)(C)C2	-16.1%	13.9%[9.22 µM]	0.5%[10 µM]	10.5%	.	.
CC(=O)/C=C\c1cn(-c2ncc(C(F)(F)F)cc2Cl)c2ccccc12	-6.7%	?	-3.9%[10 µM]	4.7%	31.6µM*	-124.4*
CC1CCN(C(=O)c2scc3c2OCCO3)CC1	-2.0%	?	17.4%	-2.1%	15.8µM*	-23.3
Cc1cc(Nc2ccc(O)cc2)ccc1N	3.16µM*	.	-72.2%	?	-13.4%	.
O=C(CSc1ncn[nH]1)Nc1nc(-c2ccccc2)ns1	-4.7%	22.4µM*	2.9%[0.074 µM]	-6.2%	-16.7%	-27.3
CCOC(=O)c1[nH]nc(-c2cc(CC)c(O)cc2O)c1-c1cscn1	8.91µM*	12.8%	-14.2%	-4.9%	-8.3%	-17.5
COc1ccc2c(c1)OC(=O)CC2c1ccccc1C (configuration not stated)	-6.6%[120 µM]	.	-40.5%[96.6 µM]	-1.7%[89.1 µM]	-7.0%	.
Nc1ccc(CN2CCOCC2)cc1	5.0%	-12.2%	-8.8%	1.5%	.	.
CCCCn1c(/N=C/c2ccccc2NS(=O)(=O)c2ccc(C)cc2)nc2ccccc21	-9.2%	-10.8%	-20.8%[10 µM]	7.1%	-27.1%	?
COc1ccc(C=NCCCN2CCOCC2)cc1	20µM*	4.9%	3.2%[10 µM]	5.0%	-7.7%	2.1
O=C(c1ccc(Cl)cc1)N1CCN(C(=O)c2ccco2)CC1	25.1µM*	-4.9%	-14.2%	4.7%	-4.8%	-100.0*
O=C(NC1CCCCCC1)C(=S)NCCc1ccccc1	11.2µM*	11.6%	-44.1%	4.5%	.	.
Clc1cccc2c1CCN(Cc1nc(-c3cnccn3)no1)C2	?	.	.	0.2%	.	.
O=C1c2cccc([N+](=O)[O-])c2C(=O)N1c1ncn[nH]1	7.9%[13.5 µM]	.	-11.2%[10 µM]	.	-5.1%	.
COc1ccc(C2=NN(CN3C(=O)C(=O)c4ccccc43)C(c3ccc(C)cc3)C2)cc1 (configuration not stated)	0.562µM*	-19.0%	-13.7%	-2.0%	-7.5%	24.2

Compound activity as filed in PubChem.
